From PubChem BioAssay AID1159580 (chemical genetic matrix, 2015)
Hit rate of the full screen: of about 5,500 compounds, about 2,000 (36%) were called active. Roughly 18% stayed inconclusive and do not appear here. No stated cut-off is given here; in the data, active means normalized growth mostly below about 0.91 (no sharp cut-off); inconclusive means no clear call, values can overlap the other calls; inactive means mostly above about 0.92. Some of the results follow.

Test: chemical genetic growth profiling, strain panel (AID 1159580);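 further: tested at 20 µM; growth read once vehicle control cultures reached saturation at 30 °C; 1 = growth at the plate median or of vehicle wells; lower values mean less growth of the strain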
Settings: growth OD

Measured: normalized growth

Oc1cc(O)c2c(c1)O[C@H](c1cc(O)c(O)c(O)c1)[C@H](O)C2
inactive: S. cerevisiae deletion strains, locus YJR043C, strain POL32, hits give low values 1.05 | S. cerevisiae deletion strains, locus YJR066W, strain TOR1, hits give low values 0.918 | S. cerevisiae deletion strains, locus YKL009W, strain mrt4, hits give low values 0.976 | S. cerevisiae deletion strains, locus YKL068W, hits give low values 1 | S. cerevisiae deletion strains, locus YKL085W, strain MDH1 (second series), hits give low values 1 | S. cerevisiae deletion strains, locus YKL085W, strain MDH1, hits give low values 1 | S. cerevisiae deletion strains, locus YKL160W, strain elf1, hits give low values 1.01 | S. cerevisiae deletion strains, locus YKR001C, strain vps1, hits give low values 0.973 | S. cerevisiae deletion strains, locus YKR026C, strain gcn3, hits give low values 1.02 | S. cerevisiae deletion strains, locus YKR091W, strain srl3, hits give low values 1.02 | S. cerevisiae deletion strains, locus YLL001W, strain dnm1, hits give low values 1.03 | S. cerevisiae deletion strains, locus YLL026W, hits give low values 1.02 | S. cerevisiae deletion strains, locus YLL041C, strain sdh2, hits give low values 1.02 | S. cerevisiae deletion strains, locus YLR027C, strain aat2, hits give low values 1 | S. cerevisiae deletion strains, locus YLR039C, strain RIC1, hits give low values 1.05 | S. cerevisiae deletion strains, locus YLR058C, strain SHM2, hits give low values 0.98 | S. cerevisiae deletion strains, locus YLR102C, strain apc9, hits give low values 0.976 | S. cerevisiae deletion strains, locus YLR113W, strain HOG1, hits give low values 0.977 | S. cerevisiae deletion strains, locus YLR221C, strain rsa3, hits give low values 1.01 | S. cerevisiae deletion strains, locus YLR258W, strain gsy2, hits give low values 1.01 | S. cerevisiae deletion strains, locus YLR262C, strain YPT6 (second series), hits give low values 1.03 | S. cerevisiae deletion strains, locus YLR262C, strain YPT6, hits give low values 1.06 | S. cerevisiae deletion strains, locus YLR268W, strain sec22, hits give low values 0.98 | S. cerevisiae deletion strains, locus YLR320W, strain mms22, hits give low values 1.04 | S. cerevisiae deletion strains, locus YLR330W, strain CHS5, hits give low values 1.01 | S. cerevisiae deletion strains, locus YLR342W, strain FKS1 (second series), hits give low values 0.996 | S. cerevisiae deletion strains, locus YLR342W, strain FKS1, hits give low values 1.01 | S. cerevisiae deletion strains, locus YLR357W, strain rsc2, hits give low values 0.986 | S. cerevisiae deletion strains, locus YLR370C, strain arc18, hits give low values 1.01 | S. cerevisiae deletion strains, locus YLR371W, strain rom2, hits give low values 0.981 | S. cerevisiae deletion strains, locus YLR384C, strain iki3, hits give low values 1.03 | S. cerevisiae deletion strains, locus YLR418C, strain cdc73, hits give low values 1.01 | S. cerevisiae deletion strains, locus YML016C, strain PPZ1, hits give low values 0.981 | S. cerevisiae deletion strains, locus YML032C, strain rad52, hits give low values 1.03 | S. cerevisiae deletion strains, locus YML120C, strain ndi1, hits give low values 1.04 | S. cerevisiae deletion strains, locus YML124C, strain tub3, hits give low values 0.999 | S. cerevisiae deletion strains, locus YMR058W, strain fet3, hits give low values 0.945 | S. cerevisiae deletion strains, locus YMR078C, strain ctf18, hits give low values 1 | S. cerevisiae deletion strains, locus YMR125W, strain sto1, hits give low values 1.02 | S. cerevisiae deletion strains, locus YMR129W, hits give low values 1.02 | S. cerevisiae deletion strains, locus YMR205C, strain PFK2, hits give low values 1.06 | S. cerevisiae deletion strains, locus YMR223W, strain ubp8, hits give low values 0.991 | S. cerevisiae deletion strains, locus YMR231W, strain pep5, hits give low values 0.987 | S. cerevisiae deletion strains, locus YMR307W, strain GAS1, hits give low values 1.07 | S. cerevisiae deletion strains, locus YNL067W, strain RPL9B, hits give low values 0.984 | S. cerevisiae deletion strains, locus YNL071W, strain lat1, hits give low values 1.03 | S. cerevisiae deletion strains, locus YNL153C, strain GIM3, hits give low values 0.957 | S. cerevisiae deletion strains, locus YNL183C, strain NPR1, hits give low values 0.951 | S. cerevisiae deletion strains, locus YNL209W, strain ssb2, hits give low values 1 | S. cerevisiae deletion strains, locus YNL233W, strain BNI4, hits give low values 0.987 | S. cerevisiae deletion strains, locus YNL248C, strain rpa49, hits give low values 1.03 | S. cerevisiae deletion strains, locus YNL250W, strain rad50, hits give low values 0.986 | S. cerevisiae deletion strains, locus YNL271C, strain bni1, hits give low values 0.988 | S. cerevisiae deletion strains, locus YNL298W, strain CLA4, hits give low values 0.969 | S. cerevisiae deletion strains, locus YNL307C, strain MCK1, hits give low values 0.981 | S. cerevisiae deletion strains, locus YNL322C, strain KRE1 (second series), hits give low values 1.02 | S. cerevisiae deletion strains, locus YNR049C, strain mso1, hits give low values 1.02 | S. cerevisiae deletion strains, locus YNR052C, strain pop2, hits give low values 0.994 | S. cerevisiae deletion strains, locus YOL012C, strain htz1 1.18 | S. cerevisiae deletion strains, locus YOL147C, strain pex11, hits give low values 0.988 | S. cerevisiae deletion strains, locus YOR001W, strain rrp6, hits give low values 1.03 | S. cerevisiae deletion strains, locus YOR061W, strain CKA2, hits give low values 0.99 | S. cerevisiae deletion strains, locus YOR069W, strain VPS5, hits give low values 0.99 | S. cerevisiae deletion strains, locus YOR070C, strain gyp1, hits give low values 1 | S. cerevisiae deletion strains, locus YOR080W, strain dia2, hits give low values 1.02 | S. cerevisiae deletion strains, locus YOR083W, strain WHI5, hits give low values 1.01 | S. cerevisiae deletion strains, locus YOR106W, strain vam3, hits give low values 0.999 | S. cerevisiae deletion strains, locus YOR136W, strain idh2, hits give low values 0.976 | S. cerevisiae deletion strains, locus YOR144C, strain elg1, hits give low values 1 | S. cerevisiae deletion strains, locus YOR184W, strain ser1, hits give low values 1.02 | S. cerevisiae deletion strains, locus YOR231W, strain MKK1, hits give low values 0.983 | S. cerevisiae deletion strains, locus YOR265W, strain rbl2, hits give low values 1.02 | S. cerevisiae deletion strains, locus YOR270C, strain vph1, hits give low values 1.1 | S. cerevisiae deletion strains, locus YOR290C, strain snf2, hits give low values 1.02 | S. cerevisiae deletion strains, locus YOR316C, strain cot1, hits give low values 0.98 | S. cerevisiae deletion strains, locus YPL051W, strain arl3, hits give low values 1 | S. cerevisiae deletion strains, locus YPL055C, strain LGE1, hits give low values 1.01 | S. cerevisiae deletion strains, locus YPL078C, strain atp4, hits give low values 1.05 | S. cerevisiae deletion strains, locus YPL106C, strain sse1, hits give low values 0.99 | S. cerevisiae deletion strains, locus YPL240C, strain hsp82, hits give low values 1.02 | S. cerevisiae deletion strains, locus YPL256C, strain CLN2, hits give low values 0.983 | S. cerevisiae deletion strains, locus YPR119W, strain clb2, hits give low values 0.992 | S. cerevisiae deletion strains, locus YPR141C, strain kar3, hits give low values 0.978 | S. cerevisiae deletion strains, locus YPR163C, strain tif3, hits give low values 0.988 | S. cerevisiae deletion strains, locus YPR167C, strain met16, hits give low values 1 | S. cerevisiae deletion strains, strain wtn01, hits give low values 0.975 | S. cerevisiae strains, strain wild type, hits give low values 1
